Assay results from PubChem BioAssay (NCI).
About 83,000 compounds went through this panel and 20% of them were active in at least one assay; those are over-represented in the sample as a whole.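 A percent growth of 40 corresponds to 60% growth inhibition; 0 means no net growth; -100 means all cells died. Active threshold: below 10.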 Unmarked numbers belong to inactive results. Active and inactive are the calls of the source.

Columns and labels:
Test in all cases: NCI-60 one-dose screen, 48 h (100 = growth as untreated, 0 = no growth, -100 = all killed)
Settings in all cases: 10 µM unless noted
[1] = tested on: DU-145 prostate
[2] = tested on: K-562 leukemia
[3] = tested on: MALME-3M melanoma
[4] = tested on: MDA-MB-231 breast
[5] = tested on: RXF 393 renal
[6] = tested on: SF-268 CNS
[7] = tested on: SF-295 CNS
[8] = tested on: SF-539 CNS
[9] = tested on: UACC-257 melanoma
[10] = tested on: M14 melanoma
[11] = tested on: HCT-15 colon
[12] = tested on: HT29 colon
[13] = tested on: SNB-75 CNS
[14] = tested on: SNB-19 CNS
[15] = tested on: U251 CNS
[16] = tested on: PC-3 prostate
[17] = tested on: SK-MEL-5 melanoma
[18] = tested on: UACC-62 melanoma
[19] = tested on: LOX IMVI melanoma
[20] = tested on: SK-MEL-28 melanoma

Structure (SMILES) | growth [1] | growth [2] | growth [3] | growth [4] | growth [5] | growth [6] [%] | growth [7] | growth [8] | growth [9] | growth [10] | growth [11] | growth [12] | growth [13] | growth [14] | growth [15] | growth [16] | growth [17] | growth [18] | growth [19] | growth [20]
CC(=O)c1ccc(NC(=O)CSc2nnc(-c3cc(-c4ccc(C)cc4)nc4ccccc34)o2)cc1 | 63.5% | 38.1% | -5.39% (active) | -2.97% (active) | 59% | 55.2 | 69.5% | 53.7% | 101% | 57.9% | 56.7% | 68.2% | 62.1% | 43.2% | -59.8% (active) | 53.4% | 68.7% | 90.7% | 31.9% | 99.3%
N#Cc1c(-c2ccc(F)cc2)nc(N/N=C/c2c[nH]c3ccccc23)nc1N1CCOCC1 | 46.6% | 5.72% (active) | -63.5% (active) | 53.1% | -34.2% (active) | 68.8 | -17.4% (active) | 52.8% | -48.8% (active) | -0.73% (active) | 8.42% (active) | 18% | 62.5% | 89.7% | 32.2% | 49.9% | 37.1% | 61.8% | 20.6% | 4.29% (active)
C#C[C@@]1(O)[C@@H](CO)O[C@@H](n2cc(F)c3c(N)ncnc32)[C@@H]1O | 2.84% (active) | 9.21% (active) | -30.2% (active) | -14.8% (active) | -36.8% (active) | 15.9 | -23% (active) | 0.929% (active) | 2.98% (active) | -42% (active) | -5.29% (active) | 5.9% (active) | -34.3% (active) | 20.7% | 8.64% (active) | 5.02% (active) | -86.9% (active) | -51.9% (active) | -66.3% (active) | 45.2%
N#CCNc1ccc(C(=O)O)cc1 | 113% | 97.4% | 105% | 104% | 101% | 105 | 104% | 110% | 98.4% | 110% | 105% | 101% | 103% | 102% | 95% | 94.3% | 101% | 107% | 98.5% | 118%
CCN(CC)c1ccc2c(c1)Oc1nc(N)c(C#N)c(N)c1C2Sc1ccc(OC)cc1 (stereo not given) | -0.338% (active) | 13.5% | 1.4% (active) | -0.581% (active) | -0.0562% (active) | 16.5 | 29.1% | -34.6% (active) | 92.1% | -16.2% (active) | 2.89% (active) | -61.6% (active) | -10% (active) | 20.9% | -36.4% (active) | 1.15% (active) | 1.93% (active) | -16.9% (active) | -63.6% (active) | 29.3%
COc1ccc2nc(-c3ccc(Cl)cc3)cc(-c3nnc(SCC(=O)Nc4ccc(/C(C)=N\O)cc4)o3)c2c1 | 25.9% | 15.9% | 15.1% | 39.7% | 39.7% | 33.1 | 43% | 68.4% | 44.4% | 30.3% | 23.6% | 24.5% | 39.9% | -18.2% (active) | -15.2% (active) | 13.7% | 71.5% | 45.2% | 25.3% | 72.6%
O=C(O)c1cn(C2CC2)c2cc(N3CCN(C(=O)CSc4nnc(-c5ccc(Cl)cc5)n4-c4ccccc4)CC3)c(F)cc2c1=O | 108% | 96.1% | 114% | 106% | 113% | 103 | 107% | 105% | 96.4% | 109% | 104% | 97.2% | 95.8% | 91.3% | 101% | 93.7% | 98.8% | 91.3% | 72.3% | 109%
OCCNc1nc(NCCO)nc(Nc2ccc(C3=NN(c4cc(Cl)cc(Cl)c4)C(c4ccc(C(F)(F)F)cc4)C3)cc2)n1 (stereo not given) | 22.2% | 10.7% | 29.4% | 42.3% | -27.2% (active) | 41.7 | -15.5% (active) | 24.3% | 59.4% | 36.1% | 17.5% | 10.5% | -1.68% (active) | 44.4% | 19.3% | 19.2% | 52.7% | 47.1% | -48.5% (active) | 44.8%
CCOC(=O)c1sc(/N=C2\NC(=O)/C(=C/c3ccc(N4CCN(C)CC4)cc3)S2)nc1C | 97.3% | 95.2% | 99.7% | 112% | 112% | 97.3 | 102% | 100% | 110% | 108% | 95.9% | 86.9% | 101% | 104% | 106% | 102% | 98% | 113% | 65.7% | 113%
CC1=C(CCCOC(=O)NCCCl)C2=C(C)C3(CC3)[C@@](C)(O)C(=O)C2=C1 | 12.4% | 85.9% | 34.6% | 44.8% | -69.2% (active) | 14.1 | 1.44% (active) | 42.6% | 48.5% | 17.9% | 24.9% | 31.1% | 58.3% | 57.3% | 54.2% | 38% | 7.89% (active) | 49.9% | 61.1% | 69.3%
CSc1nc(-c2cccs2)c2c(N)[nH]nc2n1 | 107% | 88.4% | 121% | 97.9% | 114% | 105 | 102% | 93% | 114% | 126% | 99.6% | 93.2% | 93.7% | 106% | 98.9% | 93.6% | 101% | 93.7% | 93.3% | 114%
CCCCC1=c2c([nH]c3ccc(OC)cc23)=NC2C=CC=NC12 (stereo not given) | 98.8% | 72.1% | 108% | 79.9% | 92.8% | 93.1 | 106% | 93.7% | 126% | 101% | 84.2% | 77.8% | 92.9% | 104% | 103% | 86.1% | 84.3% | 94.5% | 91.4% | 112%
Cc1[nH]c2ncnc(Oc3ccc(NC(=O)Nc4ccc(Cl)c(C(F)(F)F)c4)cc3)c2c1C | 66.4% | 26.6% | 61.6% | 44.6% | 74.3% | 53 | 62.4% | 56% | 64.2% | 52.1% | 48.3% | 50.2% | 88.1% | 73.4% | 52.5% | 35% | 65.9% | 55.8% | 43.4% | 59.7%
Cc1nc2sc(C(=O)Nc3ccccc3)c(N)c2cc1C(C)O (stereo not given) | 18.3% | 16.3% | 64.2% | 51.4% | 12.7% | 53.4 | 21.9% | 6.49% (active) | 64% | 16.2% | 27.8% | 1.95% (active) | 30.9% | 24.3% | 21.7% | 21.5% | 26.5% | 29.5% | 47.5% | 55.8%
CCc1n(Cc2ccc3ccccc3c2)c2ccccc2[n+]1Cc1ccc2ccccc2c1 | 67.7% | 35.3% | 54.1% | 60.3% | 94.1% | 64.7 | 93.3% | 68.8% | 59% | 48.7% | 101% | 25.3% | 59% | 45.3% | 34.4% | 52.9% | 38.8% | 50.6% | 63.7% | 69.8%
